Shown are actives, neighbours in structure and some others; about 4.2% of the full set was active somewhere.
Sfp inh: Sfp phosphopantetheinyl transferase inhibition; Q9F4F7; AID 1490; hit rate 3.5% among 310,000; Biochemical Sfp PPTase activity, qHTS; Potency, µM, for inactives: largest response in the series, negative = inhibition, usual class: inhibitors;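 further: the enzyme is Sfp with the accession as filed and its product quenches rhodamine fluorescence; potency means the concentration at half of the fitted maximal effect; 0% = enzyme reaction without inhibitor and -100% = no enzyme wells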
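Buffer: 50 mM Hepes-Na pH 7.6, 10 mM MgCl2, 0.01% Nonidet P-40, 0.01% BSA. Enzyme 15 nM, pre-exposed to compound 15 min; substrates then added and fluorescence change tracked over 30 min.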
ClpP mod: qHTS Assay for Activators of ClpP. purified B. subtilis ClpP, FRET peptide cleavage, 20 min. Potency, µM (highest dose often 57.5 µM), inactives show top-dose activity change, negative = active. hit rate 1.9% among 340,000; active means well fitted falling curve with a large enough effect; inconclusive means small, poorly fitted or top-dose-only effect; inactive means no such curve, though single readings can be large or run the other way; further: potency means the concentration at half of the fitted maximal effect; the source files actives as falling curves though it sought activators and does not explain the sign; nearly all actives have a fitted effect of over 65% in size
Target sequence (P80244 whole entry, looked up): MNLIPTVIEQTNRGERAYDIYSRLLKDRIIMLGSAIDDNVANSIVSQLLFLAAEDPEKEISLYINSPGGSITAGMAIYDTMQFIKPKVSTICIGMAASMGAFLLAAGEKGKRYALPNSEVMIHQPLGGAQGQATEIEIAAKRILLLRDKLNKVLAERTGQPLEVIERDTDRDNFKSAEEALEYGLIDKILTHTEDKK
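ClpP 10 microg/mL final, pH 8 Tris/KCl buffer with BSA, glycerol, Tween-20; compound pinned in; FRET-FV substrate; RT 20 min; Ex320/Em430; ΔFRET vs ADEP 5.8 microM, DMSO, no enzyme.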
TCR activator: T cell receptor activation; primary human leukocytes, anti-CD3, IL-2 HTRF, 48 h; Potency, µM (top dose mostly 9.22 µM), without a hit: top-dose activation of IL-2 secretion, actives largely listed as activators; 330,000 tested, under 10 active; further: % of control where 0% means no effect
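IL-2 produced over 48 hr by a-CD3 bead-stimulated primary human leukocytes exposed to compounds was detected with a homogeneous time-resolved FRET immunoassay, 665nm acceptor signal after 320nm excitation.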
uPA surface inh: inhibitors of cell surface uPA generation; Potency, µM (highest dose often 38.3 µM), for the others: at the highest dose activity change, negative = inhibition, actives largely listed as inhibitors; AID 540303; hit rate 0.31% among 330,000; cell surface uPA generation assay, qHTS; active means well fitted inhibition curve with a large enough effect; inconclusive means small, poorly fitted or top-dose-only effect; inactive means no such curve, though single readings can be large or run the other way; tested in mouse RAW 264.7 cells; further: potency means the concentration at half of the fitted maximal effect; on the % scale 0 is the no-effect control and ±100 the full control effect; nearly all actives have a fitted effect of over 55% in size
* = called active by the depositor; ? = inconclusive; . = not tested or not shown; [ ] = another dose, or the depositor's remark. Unless noted, the call rests on the fitted dose curve; in most records, active means well fitted curve in the direction sought with a large enough effect; inconclusive means small, poorly fitted or top-dose-only effect, or another doubt; inactive means no such curve, though single readings can be large; an effect the other way counts as inactive or inconclusive.

SMILES	Sfp inh	ClpP mod	TCR activator	uPA surface inh
COc1ccc(CNc2ncnc3c2c(-c2ccccc2)cn3-c2ccccc2)cc1	.	25.1µM*	.	.
CCn1nc(C(=O)NCC(c2cccs2)N2CCOCC2)c2ccccc2c1=O (centres undefined)	15.3%	0.0%	-8.2%	2.4%
CC(=O)Nc1sc2c(c1C(c1ccccn1)N1CCN(C)CC1)CCCC2 (centres undefined)	-6.1%	0.5%	2.7%	-8.0%
O=C(NC1CC(=O)N(c2ccc(F)cc2)C1)c1ccco1 (centres undefined)	.	0.0%	.	.
O=C(Nc1ccc(F)cc1)C(c1ccnc2ccccc12)N1CCN(c2cccc(C(F)(F)F)n2)CC1 (centres undefined)	.	-5.8%	.	.
Cc1cc(N(C)C)ccc1N=Nc1ccc2ncccc2c1	44.7µM*	-0.6%	4.2%	-1.7%
CN1C(=O)c2ccccc2N(C)C1c1cccs1 (centres undefined)	-0.9%	20µM*	-15.5%	-4.4%
CC(C)Cc1nc(N2CCN(C(=O)C(C)C)CC2)c(C#N)c2c1CCC2	-21.5%	20µM*	-6.0%	0.5%
Cc1ccc(C(=O)Nc2nc(-c3ccco3)c(-c3ccco3)s2)o1	.	?	9.6%	-3.8%
COc1ccc(OC)c(CNC(=O)c2cnc3c(C)cccn3c2=O)c1	.	-4.6%	.	.
CN(C(=O)CSC1=Nc2ccccc2C2=NC(c3ccccc3)C(=O)N12)C1CCCCC1 (centres undefined)	-14.0%	25.1µM*	3.2%	-5.1%
CC(C)Cc1nc(N2CCN(C(=O)c3ccco3)CC2)c(C#N)c2c1CCC2	44.7µM*	?	3.4%	-4.3%
Cc1ccccc1Cc1n[nH]c(=S)n1N	-29.9%	-0.9%	-2.8%[46.1 µM]	-3.7%
COc1ccc(C2NC(=O)C(C#N)=C(S)N2c2ccc(C)cc2)cc1OC (centres undefined)	31.6µM*	-3.0%	0.7%	-24.6%
COc1ccc(-c2ccc(C(=O)Nc3cccc(N(C)C)c3)c3occc23)c(C)c1	.	28.2µM*	.	.
Nc1cc(C(Cl)=C(Cl)Cl)c(S(N)(=O)=O)cc1S(N)(=O)=O	14.0%	-0.1%	-4.7%	8.8%
N#Cc1c(-c2ccccc2)cc(-c2ccc3c(c2)OCO3)[nH]c1=O	.	17.8µM*	-0.5%	-2.7%
CCOC(=O)c1ccc(NC(=O)Cn2ncc3c(C)n(Cc4ccccc4F)c(C)c3c2=O)cc1	.	-22.9%	.	.
Cc1ccc(S(=O)(=O)N2CCCOC2CNC(=O)C(=O)NCc2ccc3c(c2)OCO3)cc1 (centres undefined)	15.0%	-1.2%	1.5%	1.1%
O=C(NN=Cc1c(O)ccc2ccccc12)c1ccc2c(c1)OCO2	.	-2.2%	-1.0%	8.91µM*
Cc1cccc(-c2nc(CS(=O)CC(=O)N3CC(C)CC(C)C3)c(C)o2)c1 (centres undefined)	1.2%	-6.0%	-1.8%	-6.9%
O=S1(=O)CCC(NC(=S)N2CCOCC2)C1 (centres undefined)	?	1.5%	-5.7%[46.1 µM]	4.2%
Cc1ccc(Nc2nnc(-c3ccc4c(c3)OCO4)o2)c(C)c1	50.1µM*	-15.6%	-1.0%	-5.7%
Cc1nnc(SCc2cc(=O)c3ccccc3[nH]2)s1	.	-6.2%	.	.
COc1cc(CNCc2ccccn2)ccc1OCc1c(Cl)cccc1Cl	39.8µM*	1.0%	-3.4%	6.7%
SMILES	Sfp inh	ClpP mod	TCR activator	uPA surface inh
CC(C)Cc1nc(N2CCN(C(=O)c3ccccc3)CC2)c(C#N)c2c1CCC2	?	31.6µM*	-3.0%	1.7%
Cn1sc(NC(=O)c2ccc(Cl)cc2)nc1=O	56.2µM*	-22.1%	-2.7%	.
CC1CCN(CCOc2ccc(OCc3ccccc3)cc2)CC1	-31.0%	3.16µM*	-7.2%[46.1 µM]	-5.7%
CCc1ccc(C(C(=O)NC2CCCC2)N(Cc2cccnc2)C(=O)c2csnn2)cc1 (centres undefined)	17.3%	.	-1.1%	-2.9%
COc1ccc(N=Nc2nc(-c3ccccc3)c(-c3ccccc3)[nH]2)cc1	14.8%	0.7%	1.1%	-4.4%
Cc1noc(C)c1CSCC(=O)Nc1cc(Cl)ccc1N1CCCCC1	.	25.1µM*	3.0%	32.2%
Cc1[nH]c(=O)cc2ccccc12	10.2%	22.4µM*	0.8%	2.1%
CCOc1cc(CNc2ccc3[nH]c(=O)[nH]c3c2)ccc1OCC(=O)NC(C)(C)C	?	22.3%	9.0%	-1.0%
CCSc1ncc(Cl)c(C(=O)N(Cc2ccc(N(C)C)cc2)Cc2ccco2)n1	.	-2.7%	.	.
COc1cc2c[n+](C)c3c4ccccc4ccc3c2cc1OC	.	8.91µM*	1.9%	-4.5%
COC(=O)C(CC(=O)c1ccc(Br)cc1)n1nc(C)cc1C (centres undefined)	50.1µM*	.	1.1%	-1.9%
O=C(NCCCc1ccccc1)c1cncc(Br)c1	9.9%	1.6%	-1.9%	-11.5%
Cc1cc(C)cc(NC(=O)C(Cc2ccccc2)NS(=O)(=O)c2ccc3c(c2)CCC(=O)N3)c1 (centres undefined)	.	-0.8%	.	.
CCN(c1ccccc1)S(=O)(=O)c1ccc(F)c(C(=O)Nc2ccc(C)cc2)c1	.	-2.8%	.	.
Cc1nn2c(nc1=O)NNC2(C)C(C)(C)C (centres undefined)	35.5µM*	0.2%	1.5%	5.4%
CCC(=O)Nc1cc2nn(-c3ccc(C)cc3)nc2cc1C	17.2%	4.7%	-5.2%	-7.2%
Clc1ccc(-c2csc(N/N=C/c3ccco3)n2)cc1	?	0.0%	3.0%	5.2%
CC(C)(O)C#Cc1ccc(N2C(c3ccsc3)=Cc3ccc(F)cc3C2c2c[nH]c3ccccc23)cc1 (centres undefined)	.	4.7%	.	.
CCCCn1c(=O)n(C)c(=O)c2c3c(sc21)COC(C)(C)C3	2.9%	28.2µM*	4.2%	-7.5%
Cc1ccc(S(=O)(=O)CCC(=O)c2cccc([N+](=O)[O-])c2)cc1	22.4µM*	-5.1%	.	-11.2%
COC(=O)c1ccccc1S(=O)(=O)N1CCc2nc(-c3ccc(OC)cc3C)c3c(c2C1)CO[C@@H](c1ccccc1)C3	-12.1%	.	.	.
